In all, about 2,300 compounds went through this assay and about 1,000 (43%) were called active. So high a share suggests a set chosen from earlier hits. A selection follows. A number with no mark means an inactive call.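 The calls were made as follows: active = compounds inhibiting the enzyme by at least 50% at 15 µM in any one of the replicates; inactive = the rest.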
The compounds below were run against Fatty acid synthase (Homo sapiens) (UniProt P49327) (assay: inhibition of human FAS-TE enzyme activity – biochemical, fluorescence intensity, single concentration, confirmation (AID 624325;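 also: 0% = enzyme with DMSO only and 100% = wells lacking enzyme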)). Conditions: recombinant FAS-TE, OMFH fluorogenic substrate, at 15 µM, active compounds read high.
Chain of Fatty acid synthase (Homo sapiens) (P49327 whole entry, looked up): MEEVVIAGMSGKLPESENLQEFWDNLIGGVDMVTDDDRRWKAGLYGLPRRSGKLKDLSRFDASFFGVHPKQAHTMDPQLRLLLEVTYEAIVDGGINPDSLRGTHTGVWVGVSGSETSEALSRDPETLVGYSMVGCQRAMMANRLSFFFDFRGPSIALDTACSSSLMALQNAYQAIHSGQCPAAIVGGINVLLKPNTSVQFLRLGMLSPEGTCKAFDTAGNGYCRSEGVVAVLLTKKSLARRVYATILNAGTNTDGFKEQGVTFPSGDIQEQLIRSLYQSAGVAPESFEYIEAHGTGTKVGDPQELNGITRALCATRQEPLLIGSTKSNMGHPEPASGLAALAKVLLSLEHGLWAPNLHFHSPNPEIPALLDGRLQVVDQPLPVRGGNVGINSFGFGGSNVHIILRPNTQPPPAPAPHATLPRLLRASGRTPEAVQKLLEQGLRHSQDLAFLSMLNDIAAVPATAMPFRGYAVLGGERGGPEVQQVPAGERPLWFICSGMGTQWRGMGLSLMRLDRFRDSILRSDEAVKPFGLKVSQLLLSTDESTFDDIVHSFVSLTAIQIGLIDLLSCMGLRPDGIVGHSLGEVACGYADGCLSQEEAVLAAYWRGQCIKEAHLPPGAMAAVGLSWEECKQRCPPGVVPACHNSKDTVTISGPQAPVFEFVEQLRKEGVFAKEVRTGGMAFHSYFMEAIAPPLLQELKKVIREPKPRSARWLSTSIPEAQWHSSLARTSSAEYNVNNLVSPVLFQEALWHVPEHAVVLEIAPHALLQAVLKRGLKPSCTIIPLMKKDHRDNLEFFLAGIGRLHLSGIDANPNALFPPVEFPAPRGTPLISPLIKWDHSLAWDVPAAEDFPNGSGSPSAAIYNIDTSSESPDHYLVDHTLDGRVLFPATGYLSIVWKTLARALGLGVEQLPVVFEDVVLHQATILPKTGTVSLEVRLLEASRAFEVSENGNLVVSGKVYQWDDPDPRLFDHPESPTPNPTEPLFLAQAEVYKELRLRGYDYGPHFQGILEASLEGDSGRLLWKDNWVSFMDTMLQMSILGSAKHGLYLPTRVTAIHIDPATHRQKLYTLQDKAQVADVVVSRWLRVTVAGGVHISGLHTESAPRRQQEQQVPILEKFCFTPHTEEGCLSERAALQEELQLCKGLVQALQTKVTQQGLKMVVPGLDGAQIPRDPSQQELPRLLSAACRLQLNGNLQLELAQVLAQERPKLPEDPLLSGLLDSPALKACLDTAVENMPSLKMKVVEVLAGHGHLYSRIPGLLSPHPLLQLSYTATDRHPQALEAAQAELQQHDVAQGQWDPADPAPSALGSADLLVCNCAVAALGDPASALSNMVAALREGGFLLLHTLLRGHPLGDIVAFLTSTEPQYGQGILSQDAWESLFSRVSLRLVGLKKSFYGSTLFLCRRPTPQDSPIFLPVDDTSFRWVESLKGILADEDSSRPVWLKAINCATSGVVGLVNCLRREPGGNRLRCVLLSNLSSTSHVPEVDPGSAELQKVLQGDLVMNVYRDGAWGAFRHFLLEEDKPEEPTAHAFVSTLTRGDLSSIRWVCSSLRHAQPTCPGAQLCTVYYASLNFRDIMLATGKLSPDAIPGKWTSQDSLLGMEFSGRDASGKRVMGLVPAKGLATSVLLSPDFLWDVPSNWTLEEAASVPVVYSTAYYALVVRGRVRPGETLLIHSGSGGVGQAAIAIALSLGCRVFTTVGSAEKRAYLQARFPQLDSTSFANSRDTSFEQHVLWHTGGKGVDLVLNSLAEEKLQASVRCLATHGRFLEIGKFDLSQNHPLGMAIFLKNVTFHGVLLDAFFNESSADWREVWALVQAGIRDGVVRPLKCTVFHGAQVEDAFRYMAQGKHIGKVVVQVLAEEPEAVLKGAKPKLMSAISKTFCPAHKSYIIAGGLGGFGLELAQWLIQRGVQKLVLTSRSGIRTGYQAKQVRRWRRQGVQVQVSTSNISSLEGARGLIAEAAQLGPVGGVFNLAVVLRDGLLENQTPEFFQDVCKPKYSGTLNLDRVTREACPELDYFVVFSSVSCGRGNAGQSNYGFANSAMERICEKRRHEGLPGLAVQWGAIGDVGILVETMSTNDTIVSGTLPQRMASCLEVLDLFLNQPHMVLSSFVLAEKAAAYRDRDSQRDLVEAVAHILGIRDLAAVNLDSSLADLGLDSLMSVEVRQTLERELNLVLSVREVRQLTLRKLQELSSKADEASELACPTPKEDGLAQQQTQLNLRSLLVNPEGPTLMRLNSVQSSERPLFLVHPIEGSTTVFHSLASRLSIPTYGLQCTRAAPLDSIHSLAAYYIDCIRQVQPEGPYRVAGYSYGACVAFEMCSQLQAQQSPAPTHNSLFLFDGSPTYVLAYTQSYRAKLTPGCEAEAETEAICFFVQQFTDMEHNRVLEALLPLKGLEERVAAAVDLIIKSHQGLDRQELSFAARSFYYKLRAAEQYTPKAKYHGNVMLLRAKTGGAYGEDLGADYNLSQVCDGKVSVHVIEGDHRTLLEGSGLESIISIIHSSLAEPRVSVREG

SMILES	inhibition
CCCc1cc(-c2nc(-c3ccc(C)cc3)cs2)ccn1	46.9%
CC1(C(=O)NS(=O)(=O)c2ccc(C#N)cc2)CCN1C(=O)c1ccc(C2CCCCC2)cc1 (stereo not given)	71.8% (active)
CNC(=O)/C(=C\C=C\c1ccccc1)NC(=O)c1ccc([N+](=O)[O-])cc1	91.7% (active)
CC(C)(C)NC(=O)NC(=O)COC(=O)Cc1ccc(Cl)cc1Cl	68.1% (active)
COc1ccc(NS(=O)(=O)c2cc(NC(=O)c3ccc(S(=O)(=O)N(C)C)cc3)ccc2N2CCOCC2)cc1	9.83%
CCCCOC(=O)CNc1nnc(SCC(=O)OCC)[nH]c1=O	51% (active)
COc1ccc([N+](=O)[O-])cc1NC(=O)COC(=O)/C=C/c1ccco1	70.8% (active)
O=C(Oc1cccc(N2C(=O)C3C4c5ccccc5C(c5ccccc54)C3C2=O)c1)c1ccco1 (stereo not given)	36.3% (active)
COc1cc(S(=O)(=O)N2CCOCC2)ccc1NC(=O)COc1ccc(N(C)S(=O)(=O)c2ccc(C)cc2)cc1	7.91%
O=C(Cc1ccc(Cl)c(Cl)c1)Nc1ccc(SC(F)F)cc1	37.6%
O=C(CC(c1ccccc1)c1ccccc1)NCC(O)c1ccc([N+](=O)[O-])cc1 (stereo not given)	55.1% (active)
Fc1ccc(-n2c(Cc3ccccc3)nnc2SCc2nc(-c3ccc(Cl)cc3)no2)cc1	51.8% (active)
CCN1C(=O)[C@H]2[C@@H](c3ccc(SC4CCCCC4)c(OC)c3)N[C@@](Cc3ccccc3)(C(=O)OC)[C@H]2C1=O	15.5%
Cc1cccc(NC(=O)c2cc([N+](=O)[O-])ccc2N2CCN(C)CC2)c1	54% (active)
O=C(Nc1ccc(C2CC2(Cl)Cl)cc1)c1cccc([N+](=O)[O-])c1 (stereo not given)	19.8%
CCOC(=O)c1ccc(NC(=O)c2nc[nH]c2C(=O)N[C@@H](CCCCNC(=O)OC(C)(C)C)C(=O)OC(C)(C)C)cc1	57.3% (active)
COc1ccc(-c2csc3nc(-c4ccccc4F)oc(=O)c23)cc1OC	57.9% (active)
O=C(NCc1ccc2c(c1)OCO2)c1cc([N+](=O)[O-])ccc1N1CCOCC1	54% (active)
C#CCN(C[C@H]1[C@H](OC(=O)NC2CCCC2)[C@H](OC(=O)NC2CCCC2)C[C@H]2C(=O)N(c3ccccc3)C(=O)[C@@H]12)S(=O)(=O)c1ccc(C)cc1	48.3% (active)
CC(=O)c1ccc(S(=O)(=O)N2CCN(c3nc4c(C)c(C)ccc4cc3C#N)CC2)cc1	32.8%
CCOc1cc(/C=C(/C#N)c2ccc(Cl)cc2)cc(Cl)c1OCC(=O)O	63% (active)
Cc1ccc(N2C(=O)C3C(c4ccccc4)(C2=O)C3(c2ccccc2)c2ccccc2)cc1 (stereo not given)	4.09%
COc1ccc([N+](=O)[O-])cc1NC(=O)CC1SC(=Nc2cccc(C)c2C)N(/N=C(\C)c2ccc(C)cc2)C1=O (stereo not given)	25.8%

SMILES	inhibition
CCN1C(=O)[C@H]2[C@@H](c3ccc(-c4ccc(F)cc4)cc3)N[C@@](Cc3ccccc3)(C(=O)OC)[C@H]2C1=O	43.4%
O=C(COC(=O)c1cc([N+](=O)[O-])ccc1NCc1ccccc1)NC1CCCCC1	37.6% (active)
COc1ccc2c(c1)[C@H]1[C@H](CO2)[C@H](c2ccccc2)[C@]2(C)C(=O)Nc3cc(F)c(F)cc3C(=O)N12	34%
CCOC(=O)N1CCN(Cc2nc3ccc([N+](=O)[O-])cc3c(=O)n2-c2cccc(OC)c2)CC1	76.1% (active)
COc1ccc([C@@H]2[C@@H]3C(=O)N(C(C)(C)C)C(=O)[C@@H]3[C@]3(Cc4ccccc4)C(=O)N(c4cccc(Br)c4)C(=O)N23)cc1	46.4% (active)
O=C1[C@H]2[C@@H](c3ccc(F)cc3)N3C(=O)N(c4ccc(C(F)(F)F)cc4)C(=O)[C@@]3(Cc3ccccc3)[C@H]2C(=O)N1C1CCCCC1	17.3%
O=C(N/N=C/c1cc([N+](=O)[O-])ccc1O)/C(=C\c1cccs1)NC(=O)c1ccccc1	42.4% (active)
Cc1nc2c(OCc3ccc(Cl)cc3Cl)cccn2c1N(C)CC1CC1	50% (active)
O=[N+]([O-])c1ccc(CN2CC(N3CCC(c4ccccc4)CC3)CS2(=O)=O)cc1 (stereo not given)	22.4%
Cc1cc(C(=O)COc2ccccc2[N+](=O)[O-])c(C)n1-c1cccc(S(=O)(=O)N2CCOCC2)c1	21.2%
O=C(Nc1cccc(S(=O)(=O)Nc2ccc(Cl)cc2)c1)c1ccc2c(c1)OCCO2	37.6%
O=C1OCCN1C(=O)[C@H]1[C@H](c2ccc(Cl)cc2)C(c2cccc(Cl)c2)=NN1c1ccc(Br)cc1	15.5%
Cc1ccc(S/C(=N\S(=O)(=O)c2ccc(Cl)cc2)c2ccccc2)cc1	29.6%
COc1ccc(C2CC(c3ccccc3)=NN2C(=O)c2ccc(Cl)c([N+](=O)[O-])c2)cc1 (stereo not given)	21.3%
Cc1cccc(-n2c(SCC(=O)Nc3cccc(S(=O)(=O)NC4=NCCCCC4)c3)nc3ccccc3c2=O)c1C	18.8%
COc1ccc(C2=NN(C(=O)CSc3nc(=O)n4ccc(C)cc4n3)C(c3ccc(C)cc3)C2)cc1 (stereo not given)	46% (active)
O=C(OC1CCOC1=O)c1ccc(-c2nc3ccccc3s2)s1 (stereo not given)	35.3%
O=S(=O)(c1ccc(F)cc1)n1ccc(-c2cnc(-c3ccccc3)s2)n1	14.5%
Cc1cccc(N=C2NC(=O)/C(=C/c3cn(C)c4ccccc34)S2)c1	-6.27%
Cc1cccc(N2C(=O)N3[C@H](c4ccc(F)cc4)[C@@H]4C(=O)N(C5CCCCC5)C(=O)[C@@H]4[C@]3(Cc3ccccc3)C2=O)c1	10.1%
COc1ccc(-c2nnc(SC(=O)N3c4ccccc4Sc4ccccc43)o2)cc1	13.1%
CCOC1=C2CN(S(=O)(=O)c3ccc(C)cc3)[C@H](c3cccs3)C[C@H]2[C@H]2C(=O)N(c3ccccc3)C(=O)[C@H]2C1	33%
Cc1ccc(C)c(NC(=O)CSc2nc3c(oc4ccccc43)c(=O)n2-c2ccccc2)c1	31.1%

SMILES	inhibition
Cc1ccc(NC(=O)c2nc[nH]c2C(=O)N[C@@H](CCCCNC(=O)OC(C)(C)C)C(=O)OC(C)(C)C)cc1	83.9% (active)
COc1ccccc1C1CC(=O)n2c(nc(-c3ccccc3)c2-c2ccccc2)S1 (stereo not given)	0.79%
CCOc1ccc(Nc2nc(Cl)nc(N3CCN(c4ccc(OC)cc4)CC3)n2)cc1	12.5%
COC(=O)c1cc(C(=O)NC(C)C2CC3CCC2C3)cc([N+](=O)[O-])c1 (stereo not given)	59.5% (active)
CCOC1=C2[C@H]([C@H]3C(=O)N(c4ccccc4)C(=O)[C@H]3C1)[C@@H](c1ccccc1)N(S(=O)(=O)c1ccc(C)cc1)[C@H]2c1ccccc1	32.3%
O=C(Nc1cccc(Cl)c1)c1cc([N+](=O)[O-])ccc1N1CCN(CCO)CC1	66.5% (active)
COCCNC(=O)CCCn1c(=O)c2ccccc2n(Cc2cccc([N+](=O)[O-])c2)c1=O	37.5% (active)
Cc1ccc(S(=O)(=O)c2nnn3c2nc(N2CCN(c4ccccn4)CC2)c2ccccc23)cc1	25.4%
COc1ccc(C2Nc3ccccc3C(=O)N2c2ccc(Cl)cc2)cc1Cn1cc([N+](=O)[O-])cn1 (stereo not given)	41.9%
C[C@@]12C(=O)N(c3cccc(Br)c3)C(=O)N1[C@H](c1ccc(Cl)cc1)[C@@H]1C(=O)N(C3CCCCC3)C(=O)[C@@H]12	54% (active)
O=C(Nc1ccc(OC(F)(F)F)cc1)c1ccc2c(c1)no[n+]2[O-]	14.6%
Nc1c(-c2cccc(Cl)c2)cnn1-c1cccc([N+](=O)[O-])c1	48.9% (active)
CC(C)c1ccc2c(c1)c(SC(C)(C)C)c(CC(C)(C)C(=O)O)n2Cc1ccc(Cl)cc1	51.4% (active)
Cc1cccc(CS(=O)(=O)c2ncc(Cl)c(C(=O)Nc3ccc(F)cc3)n2)c1	53.2% (active)
COc1cc(-c2noc(C3CCCN(S(=O)(=O)c4cccc(Cl)c4)C3)n2)cc(OC)c1OC (stereo not given)	30.8%
O=C(c1ccc2c(c1)N(Cc1ccc(F)cc1)C(=O)c1ccccc1S2(=O)=O)N1CCN(c2ccccn2)CC1	21.2%
Cc1ccc2c(c1)-c1c(ssc1=S)C(C)(C)N2C(=O)CN1C(=O)c2ccccc2C1=O	2.45%
CC1(C)CC(=O)c2c(n(S(=O)(=O)c3ccccc3)c3ccc(NS(=O)(=O)c4ccccc4)cc23)C1	19.9%
O=C(NCCCCc1ccccc1)C1CC(c2ccc([N+](=O)[O-])cc2)=NO1 (stereo not given)	59.7% (active)
CCN(C(=O)CSc1ncnc2c1cnn2-c1ccccc1)C1CCS(=O)(=O)C1 (stereo not given)	69.8% (active)
O=C(Nc1ccc(N2C(=O)c3cccc4cccc(c34)C2=O)cc1)c1ccc(N2CCCCC2)c([N+](=O)[O-])c1	10.5%
CCC(CC)COC(=O)C1=C(C)NC(=O)NC1c1ccc([N+](=O)[O-])cc1 (stereo not given)	78.8% (active)
CC(NC(=O)Nc1cccc([N+](=O)[O-])c1)c1ccc2c(c1)OCO2 (stereo not given)	84.4% (active)

SMILES	inhibition
Cc1noc(C)c1NC(=O)Nc1cccc2c1O[C@H](CN(C)C(=O)Nc1ccccc1)[C@@H](C)CN([C@H](C)CO)C2=O	61.3% (active)
COc1ccc(CNC(=O)C[C@H]2C[C@H](C(=O)N3CCOCC3)[C@@]3(CCC4CCCC4)c4[nH]c5ccc(Cl)cc5c4CCN3C2=O)cc1OC	83.3% (active)
Oc1c(Cl)cc(Cl)c(Cl)c1Cc1c(O)c(Cl)cc(Cl)c1Cl	70.1% (active)
Cc1cccc([C@@H]2[C@@H]3C(=O)N(Cc4ccccc4)C(=O)[C@@H]3[C@]3(Cc4ccc(Cl)cc4)C(=O)N(c4cccc(Cl)c4)C(=O)N23)c1	11.9%
O=C(Nc1ccc2ccccc2c1)/C(=C/c1cccc(Br)c1)NC(=O)c1ccco1	27.6%
CN(C)c1ccc(/C=C/C(=O)c2ccc(C(C)(C)C)cc2)cc1[N+](=O)[O-]	33%
CCCN1Cc2cccc(C(=O)Nc3ccc(S(=O)(=O)N4CCCCCC4)cc3)c2C1=O	0.41%
Cc1cc(C(=O)N/N=C/c2cc([N+](=O)[O-])cc(C)c2O)n[nH]1	72.6% (active)
O=c1ccc2c(-c3ccccc3S(=O)(=O)O)c3ccc(O)c(O)c3oc-2c1O	56.1% (active)
COc1ccc([N+](=O)[O-])cc1N(CC(O)Cn1nnc2ccccc21)S(=O)(=O)c1ccc(C)cc1 (stereo not given)	65.3% (active)
CC(C)Oc1ccc(Cc2n[nH]c(=S)n2Cc2ccccc2)cc1Cl	39.1% (active)
CCCCCOC(=O)c1ccc(N2C(=O)C3C4C=CC(C4)C3C2=O)cc1 (stereo not given)	51.4% (active)
COc1ccc(NS(=O)(=O)c2cc(NC(=O)/C=C/c3cc(OC)c(OC)c(OC)c3)ccc2N2CCCCC2)cc1	19.7%
O=C(/C=C/c1cccc([N+](=O)[O-])c1)NCCSCc1ccco1	73.2% (active)
O=c1oc(-c2ccco2)nc2sc3c(c12)CCCCC3	51% (active)
CC1=CC(=C(C#N)c2nc3ccccc3s2)C=C(C)N1c1ccc(F)cc1F	-32.7%
Cc1nn(CCOc2ccc(Br)cc2)c(C)c1[N+](=O)[O-]	36.2% (active)
O=[N+]([O-])c1cc(Br)c(O)c(/C=N/Nc2nc3ccccc3s2)c1	16.1%
O=C(Nc1ccccc1Cl)/C(Cl)=C(\Cl)S(=O)c1ccccc1 (stereo not given)	76.4% (active)
COc1ccc([N+](=O)[O-])cc1NC(=O)c1ccc(N(Cc2ccccc2C)S(C)(=O)=O)cc1	39.2% (active)
CCOc1ccc(Br)cc1S(=O)(=O)Nc1ccc(C(=O)OC(C)C(=O)N(C)c2ccccc2)cc1 (stereo not given)	14.2%

Source: PubChem BioAssay AID624325 (Sanford-Burnham Center for Chemical Genomics, 2012)
